From PubChem BioAssay (NCATS) come the findings set out here.

The structures appear in SMILES notation. Results filed as inconclusive are left out. Calls of active or inactive are those of the source. Calls follow the shape of the dose curve; as a rule, active = well fitted curve in the direction sought with a large enough effect; inconclusive = small, poorly fitted or top-dose-only effect, or another doubt; inactive = no such curve, though single readings can be large; an effect the other way counts as inactive or inconclusive.
% is scaled to controls: 0 for no effect and ±100 for the full control effect.

The target of one assay is Rap guanine nucleotide exchange factor 4 (Homo sapiens) (UniProt Q8WZA2). The assay can be described thus: Confirmatory qHTS for agonist of cAMP-regulated guanine nucleotide exchange factor 4 (EPAC2) (AID 1645884).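 Also: nucleotide exchange releases bodipy-GDP from Rap1 and this lowers its fluorescence; nearly all actives have a fitted effect of over 65% in size.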 As to conditions: EPAC2 GEF activity, Rap1B-BODIPY-GDP fluorescence; series mostly up to 154 µM; activation: at the top concentration. (qHTS replaces the single test concentration by a dilution series.)
Sequence of Rap guanine nucleotide exchange factor 4 (Homo sapiens) (Q8WZA2 whole entry, looked up): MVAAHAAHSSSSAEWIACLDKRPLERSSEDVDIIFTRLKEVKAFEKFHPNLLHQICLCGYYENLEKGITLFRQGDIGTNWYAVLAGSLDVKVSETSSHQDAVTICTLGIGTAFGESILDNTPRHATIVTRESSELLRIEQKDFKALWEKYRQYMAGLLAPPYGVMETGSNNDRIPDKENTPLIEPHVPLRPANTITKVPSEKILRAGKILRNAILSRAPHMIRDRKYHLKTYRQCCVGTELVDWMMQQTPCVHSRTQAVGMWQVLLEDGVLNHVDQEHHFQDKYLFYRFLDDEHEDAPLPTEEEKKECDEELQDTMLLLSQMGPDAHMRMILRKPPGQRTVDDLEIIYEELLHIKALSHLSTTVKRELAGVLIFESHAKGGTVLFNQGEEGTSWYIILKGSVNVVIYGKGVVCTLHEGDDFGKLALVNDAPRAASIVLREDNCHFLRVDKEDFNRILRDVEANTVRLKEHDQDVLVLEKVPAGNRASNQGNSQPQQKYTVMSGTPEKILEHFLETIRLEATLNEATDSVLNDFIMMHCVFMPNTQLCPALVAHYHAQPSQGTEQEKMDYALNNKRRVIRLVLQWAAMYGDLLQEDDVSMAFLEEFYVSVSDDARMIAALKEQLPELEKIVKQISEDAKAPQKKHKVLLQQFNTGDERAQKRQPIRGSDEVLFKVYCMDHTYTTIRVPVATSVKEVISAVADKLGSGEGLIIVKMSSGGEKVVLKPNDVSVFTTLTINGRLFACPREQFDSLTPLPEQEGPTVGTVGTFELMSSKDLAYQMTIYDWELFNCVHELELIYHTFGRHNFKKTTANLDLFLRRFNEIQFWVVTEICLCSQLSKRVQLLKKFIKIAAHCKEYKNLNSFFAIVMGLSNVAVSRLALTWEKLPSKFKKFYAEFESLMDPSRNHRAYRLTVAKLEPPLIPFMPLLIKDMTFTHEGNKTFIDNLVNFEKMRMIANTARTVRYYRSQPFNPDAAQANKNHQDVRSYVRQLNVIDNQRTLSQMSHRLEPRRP
`O=C(O)c1cccc(Nc2ccc([N+](=O)[O-])c3nonc23)c1`: the “activation” value is -20% (inactive).
Same read-out and setting: the value for `CCCc1[nH]c2ccc(C(=O)OC)cc2c1CCC` was 8.94% (inactive); that for `COc1ccc(C2CC(=O)c3c(O)cc(O)cc3O2)c(CC=C(C)C)c1OC` (stereo unspecified) was 1.79% (inactive).
With `C=CC(C)N1C(=O)S/C(=C\c2ccc(N3CCOCC3)cc2C)C1=O` (stereo unspecified), the “activation” value is -29.2% (inactive).
Consider `CC(C)(C)OC(=O)N1CCC(c2c(C(=O)NCCN3CCC(Cc4ccccc4)CC3)cnn2-c2cccc(Cl)c2)CC1`, for which the “activation” value was -2.28% [at 83.8 µM, percent relative to cAMP agonist control] (inactive).
`CCCCOC(=O)C1=C(C)Nc2nnnn2C1c1ccccc1Cl` (stereo unspecified): the “activation” value was -22.6% (inactive).
On the same count and under the same terms, the value for `CCCC(=O)NC(c1ccc(C)cc1)c1ccc2cccnc2c1O` (stereo unspecified) was 0% [at 17.1 µM, percent relative to cAMP agonist control] (inactive); that for `CCc1ccc2c(c1)NC(=O)C2(C)Cc1ccc(C(F)(F)F)o1` (stereo unspecified) was -24.2% (inactive); that for `Cc1ccc(NS(=O)(=O)c2cccc(C(=O)OCC(=O)NCc3ccco3)c2)cc1` was -0.394% (inactive).
As for `CCc1nc2ccc(C(=O)Nc3ccc(NC(C)=O)cc3)cn2c1N(C)CCC(C)C`, the “activation” value was 8.13% (inactive).
Same read-out and setting: the value for `CC(C)C(=O)Nc1nc2c(s1)CC(C(C)(C)C)CC2` (stereo unspecified) was -1.45% [at 83.8 µM, percent relative to cAMP agonist control] (inactive); that for `CCC(C)(C)c1ccc(OCC(=O)N(C)C)c(C(C)(C)CC)c1` was -42.6% (inactive).
On to `C[C@H](CO)N1C[C@H](C)[C@@H](CN(C)Cc2ccc(Cl)c(Cl)c2)Oc2c(NC(=O)CCC(F)(F)F)cccc2C1=O`, for which the “activation” value is -22.3% (inactive).
On the same count and under the same terms, the value for `C/C=C/C(=O)Nc1cccc(C2=NOC3(C2)C[C@@H](C(N)=O)N(C(=O)/C(C)=C/C)C3)c1` (stereo partly specified) was 8.1% (inactive).
On to `Cc1ccnc(NC(=O)C2CCN(S(=O)(=O)c3cccc(C(F)(F)F)c3)CC2)c1`, for which the “activation” value was 2.84% (inactive).
In the case of `CCC/C=C/c1ccc(CN2C(CC(C)C)C(=O)N(Cc3cn(Cc4ccco4)nn3)CCS2(=O)=O)cc1` (stereo unspecified), the “activation” value was -42.4% (inactive).

The target is the same in another assay. Put plainly: Confirmatory qHTS for antagonist of cAMP-regulated guanine nucleotide exchange factor 4 (EPAC2) (AID 1645885). Also: nearly all actives have a fitted effect of over 25% in size. Also: potency is read from the fitted curve at half-maximal effect. The note with it: EPAC2 Rap1B-BODIPY-GDP exchange fluorescence, biochemical; series mostly up to 12.7 µM; activity change, negative = inhibition: at the top concentration.
For the molecule `CCCCCC(=O)N1c2ccccc2C(C)(c2ccccc2)CC1(C)C` (stereo unspecified), the “activity change, negative = inhibition” value was -34.9% (inactive).
Still for that read-out and setting: the same measure for `CCCCn1c(CNC(=O)C23CC4CC(CC(C4)C2)C3)nnc1SCC(=O)Nc1nnc(C)s1`: -4.72% (inactive).
Turning to `O=S(=O)(c1ccc2nc(-c3ccco3)c(-c3ccco3)nc2c1)N1CCOCC1`, the “activity change, negative = inhibition” value is 10% (inactive).
Same read-out and setting: the same measure for `CC(C)(C)Cc1c(-c2ccco2)nc2ccc(Cl)cn12`: -16.9% (inactive).
Turning to `CC1CN(C(=O)c2ccc(-c3cccc(C(F)(F)F)c3)o2)CC(C)O1` (stereo unspecified), the “activity change, negative = inhibition” value is 0.661% (inactive).
On the same count and under the same terms, the value for `O=C(CSc1nccn1Cc1ccc(Cl)cc1)Nc1ccc2c(c1)OCO2` was 12.8% (inactive); that for `FC(F)(F)c1cccc(CN2CCC(c3cc(-c4cccs4)n[nH]3)CC2)c1` was 49.9% [at 114 µM] (inactive); that for `O=C(COC(=O)c1cccc(NS(=O)(=O)c2ccc(F)c(F)c2)c1)NC(=O)NC1CCCC1` was -24.5% [at 114 µM] (inactive).
`O=C(NCc1ccc(OC(F)(F)F)cc1)C1CC(c2ccccc2C(F)(F)F)=NO1` (stereo unspecified): the “activity change, negative = inhibition” value is -2.83% (inactive).
In the case of `Cc1cc2c(cc1C)C(c1ccccc1OC(C)C)CC(=O)N2` (stereo unspecified), the Potency is 33.8 µM (active).
With `CCN(Cc1ccccc1)S(=O)(=O)c1cc2c3c(c1)CCN3C(=O)CC2`, the “activity change, negative = inhibition” value was -17.1% (inactive).
As for `O=C(O)CCCC(=O)N1CCN(c2nc(-c3ccccc3Cl)c3cc(Br)ccc3n2)CC1`, the Potency is 13.5 µM (active).
On to `COCc1nc2ccccc2n1Cc1ccc(C(C)(C)C)cc1`, for which the “activity change, negative = inhibition” value was 60.2% (inactive).
Take `CC(C)(C)c1ccc(C(=O)N2CCCC(c3nc4c(nnn4Cc4cccc(F)c4)c(=O)[nH]3)C2)cc1` (stereo unspecified): the outcome is “inactive [at 12.7 µM]”.
Take `Nc1cc(OC(=O)c2cccs2)nn1S(=O)(=O)c1ccc(F)cc1`: the Potency is 84.9 µM (active).
Turning to `CC(C)CCNC(=O)c1onc(CSc2ccccn2)c1C(=O)NCCC(C)C`, the “activity change, negative = inhibition” value is -30.3% [at 114 µM] (inactive).
On the same count and under the same terms, the value for `NC(CSC(c1ccccc1)(c1ccccc1)c1cccc2ccccc12)C(=O)O` (stereo unspecified) was -3.15% (inactive).
As to `COc1ccc(N2C(=O)CSC23C(=O)N(Cc2cccc(C(F)(F)F)c2)c2ccccc23)cc1` (stereo unspecified), the outcome was “inactive [at 12.7 µM]”.
Turning to `CC1=CCC[C@@H]2[C@@](C)(CC/C(C)=C/C(=O)O)[C@H](C)CC[C@@]12C`, the “activity change, negative = inhibition” value was -9.39% (inactive).
Consider `CC1Sc2ccc(C#N)cc2N(Cc2cccc(C(F)(F)F)c2)C1=O` (stereo unspecified), for which the “activity change, negative = inhibition” value is 79.1% [at 114 µM] (inactive).
On the same count and under the same terms, the value for `C/C(=N\NS(=O)(=O)c1ccc(C(C)(C)C)cc1)c1ccccc1` was -10.7% (inactive).
As to `O=C(O)CN1C(=O)/C(=C\c2ccccc2OCc2ccc(Cl)cc2)SC1=S`, the Potency was 42.6 µM (active).
For the molecule `C=CCNC(=O)c1oc2ccc(S(=O)(=O)N(CC)CC)cc2c1C`, the “activity change, negative = inhibition” value is -13.2% [at 114 µM] (inactive).
For the molecule `Nc1ccc(N2CCCCC2)c2nonc12`, the “activity change, negative = inhibition” value was -13.5% (inactive).
`O=C(O)c1cccc(Nc2ccc([N+](=O)[O-])c3nonc23)c1`: the “activity change, negative = inhibition” value is 80.1% [at 114 µM] (inactive).
Consider `CCCc1[nH]c2ccc(C(=O)OC)cc2c1CCC`, for which the Potency is 19 µM (active).
Same read-out and setting: the same measure for `COc1ccc(C2CC(=O)c3c(O)cc(O)cc3O2)c(CC=C(C)C)c1OC` (stereo unspecified): 67.5 µM (active); for `C=CC(C)N1C(=O)S/C(=C\c2ccc(N3CCOCC3)cc2C)C1=O` (stereo unspecified): 84.9 µM (active).
As to `CC(C)(C)OC(=O)N1CCC(c2c(C(=O)NCCN3CCC(Cc4ccccc4)CC3)cnn2-c2cccc(Cl)c2)CC1`, the “activity change, negative = inhibition” value is 1.71% (inactive).
On the same count and under the same terms, the same measure for `CCCCOC(=O)C1=C(C)Nc2nnnn2C1c1ccccc1Cl` (stereo unspecified): 7.26% [at 114 µM] (inactive); for `CCCC(=O)NC(c1ccc(C)cc1)c1ccc2cccnc2c1O` (stereo unspecified): -17.8% (inactive).
Regarding `CCc1ccc2c(c1)NC(=O)C2(C)Cc1ccc(C(F)(F)F)o1` (stereo unspecified), the “activity change, negative = inhibition” value was 66.2% [at 114 µM] (inactive).
On to `Cc1ccc(NS(=O)(=O)c2cccc(C(=O)OCC(=O)NCc3ccco3)c2)cc1`, for which the “activity change, negative = inhibition” value was -7.3% [at 114 µM] (inactive).
Regarding `CCc1nc2ccc(C(=O)Nc3ccc(NC(C)=O)cc3)cn2c1N(C)CCC(C)C`, the “activity change, negative = inhibition” value was -19.1% [at 114 µM] (inactive).
Consider `CC(C)C(=O)Nc1nc2c(s1)CC(C(C)(C)C)CC2` (stereo unspecified), for which the “activity change, negative = inhibition” value is 25.2% (inactive).
For `CCC(C)(C)c1ccc(OCC(=O)N(C)C)c(C(C)(C)CC)c1`, the Potency was 67.5 µM (active).
For `C[C@H](CO)N1C[C@H](C)[C@@H](CN(C)Cc2ccc(Cl)c(Cl)c2)Oc2c(NC(=O)CCC(F)(F)F)cccc2C1=O`, the Potency was 19 µM (active).
As for `C/C=C/C(=O)Nc1cccc(C2=NOC3(C2)C[C@@H](C(N)=O)N(C(=O)/C(C)=C/C)C3)c1` (stereo partly specified), the “activity change, negative = inhibition” value was 3.31% [at 114 µM] (inactive).
In the case of `Cc1ccnc(NC(=O)C2CCN(S(=O)(=O)c3cccc(C(F)(F)F)c3)CC2)c1`, the result was inactive.
For `CCC/C=C/c1ccc(CN2C(CC(C)C)C(=O)N(Cc3cn(Cc4ccco4)nn3)CCS2(=O)=O)cc1` (stereo unspecified), the “activity change, negative = inhibition” value is 99.4% [at 114 µM] (inactive).
